Assay results published in ChEMBL document CHEMBL2218924, “A broad activity screen in support of a chemogenomic map for kinase signalling research and drug discovery” (Biochem J, 2013).

What was measured:
[1] = target: Serine/threonine-protein kinase PLK3 (Homo sapiens) (UniProt Q9H4B4); conditions: at 1 µM
[2] = target: Serine/threonine-protein kinase PLK3 (Homo sapiens) (UniProt Q9H4B4); conditions: at 10 µM
[3] = target: T1, cAMP-dependent protein kinase catalytic subunit PRKX (Homo sapiens) (UniProt P51817); conditions: at 1 µM
T1 sequence (whole entry): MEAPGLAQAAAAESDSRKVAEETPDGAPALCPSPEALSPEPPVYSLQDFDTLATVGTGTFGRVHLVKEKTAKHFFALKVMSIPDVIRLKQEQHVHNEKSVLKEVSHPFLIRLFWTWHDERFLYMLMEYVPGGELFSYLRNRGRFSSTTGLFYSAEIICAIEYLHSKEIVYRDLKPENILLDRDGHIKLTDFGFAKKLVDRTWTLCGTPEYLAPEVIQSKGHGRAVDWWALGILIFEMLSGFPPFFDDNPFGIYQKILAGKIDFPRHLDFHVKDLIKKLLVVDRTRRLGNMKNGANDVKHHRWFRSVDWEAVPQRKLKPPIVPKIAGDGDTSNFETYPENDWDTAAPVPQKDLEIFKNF

[4] = target: T1, cAMP-dependent protein kinase catalytic subunit PRKX (Homo sapiens); conditions: at 10 µM
[5] = target: Protein-tyrosine kinase 2-beta (Homo sapiens) (UniProt Q14289); conditions: at 1 µM
[6] = target: Protein-tyrosine kinase 2-beta (Homo sapiens) (UniProt Q14289); conditions: at 10 µM
[7] = target: Receptor-interacting serine/threonine-protein kinase 2 (Homo sapiens) (UniProt O43353); conditions: at 1 µM
Chain of Receptor-interacting serine/threonine-protein kinase 2 (Homo sapiens) (O43353 whole entry): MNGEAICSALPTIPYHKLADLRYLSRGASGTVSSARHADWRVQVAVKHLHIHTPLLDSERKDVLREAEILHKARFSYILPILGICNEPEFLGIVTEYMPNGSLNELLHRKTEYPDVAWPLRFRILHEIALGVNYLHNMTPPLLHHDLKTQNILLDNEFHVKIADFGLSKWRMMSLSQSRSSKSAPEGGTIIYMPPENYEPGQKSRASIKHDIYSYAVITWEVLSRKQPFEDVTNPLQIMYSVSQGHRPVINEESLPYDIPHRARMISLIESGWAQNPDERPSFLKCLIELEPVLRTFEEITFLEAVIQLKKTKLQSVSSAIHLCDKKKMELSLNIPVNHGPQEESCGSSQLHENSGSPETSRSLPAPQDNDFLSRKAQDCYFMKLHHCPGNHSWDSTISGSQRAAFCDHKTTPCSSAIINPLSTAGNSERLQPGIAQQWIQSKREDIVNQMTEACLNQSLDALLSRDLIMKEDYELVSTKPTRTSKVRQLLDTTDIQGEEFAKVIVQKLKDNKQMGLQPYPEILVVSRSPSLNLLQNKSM

[8] = target: Receptor-interacting serine/threonine-protein kinase 2 (Homo sapiens) (UniProt O43353); conditions: at 10 µM
[9] = target: Rho-associated protein kinase 1 (Homo sapiens) (UniProt Q13464); conditions: at 1 µM
[10] = target: Rho-associated protein kinase 1 (Homo sapiens) (UniProt Q13464); conditions: at 10 µM
[11] = target: Rho-associated protein kinase 2 (Homo sapiens) (UniProt O75116); conditions: at 1 µM
[12] = target: Rho-associated protein kinase 2 (Homo sapiens) (UniProt O75116); conditions: at 10 µM
[13] = target: Proto-oncogene tyrosine-protein kinase receptor Ret (Homo sapiens) (UniProt P07949); conditions: at 1 µM
Chain of Proto-oncogene tyrosine-protein kinase receptor Ret (Homo sapiens) (P07949 whole entry): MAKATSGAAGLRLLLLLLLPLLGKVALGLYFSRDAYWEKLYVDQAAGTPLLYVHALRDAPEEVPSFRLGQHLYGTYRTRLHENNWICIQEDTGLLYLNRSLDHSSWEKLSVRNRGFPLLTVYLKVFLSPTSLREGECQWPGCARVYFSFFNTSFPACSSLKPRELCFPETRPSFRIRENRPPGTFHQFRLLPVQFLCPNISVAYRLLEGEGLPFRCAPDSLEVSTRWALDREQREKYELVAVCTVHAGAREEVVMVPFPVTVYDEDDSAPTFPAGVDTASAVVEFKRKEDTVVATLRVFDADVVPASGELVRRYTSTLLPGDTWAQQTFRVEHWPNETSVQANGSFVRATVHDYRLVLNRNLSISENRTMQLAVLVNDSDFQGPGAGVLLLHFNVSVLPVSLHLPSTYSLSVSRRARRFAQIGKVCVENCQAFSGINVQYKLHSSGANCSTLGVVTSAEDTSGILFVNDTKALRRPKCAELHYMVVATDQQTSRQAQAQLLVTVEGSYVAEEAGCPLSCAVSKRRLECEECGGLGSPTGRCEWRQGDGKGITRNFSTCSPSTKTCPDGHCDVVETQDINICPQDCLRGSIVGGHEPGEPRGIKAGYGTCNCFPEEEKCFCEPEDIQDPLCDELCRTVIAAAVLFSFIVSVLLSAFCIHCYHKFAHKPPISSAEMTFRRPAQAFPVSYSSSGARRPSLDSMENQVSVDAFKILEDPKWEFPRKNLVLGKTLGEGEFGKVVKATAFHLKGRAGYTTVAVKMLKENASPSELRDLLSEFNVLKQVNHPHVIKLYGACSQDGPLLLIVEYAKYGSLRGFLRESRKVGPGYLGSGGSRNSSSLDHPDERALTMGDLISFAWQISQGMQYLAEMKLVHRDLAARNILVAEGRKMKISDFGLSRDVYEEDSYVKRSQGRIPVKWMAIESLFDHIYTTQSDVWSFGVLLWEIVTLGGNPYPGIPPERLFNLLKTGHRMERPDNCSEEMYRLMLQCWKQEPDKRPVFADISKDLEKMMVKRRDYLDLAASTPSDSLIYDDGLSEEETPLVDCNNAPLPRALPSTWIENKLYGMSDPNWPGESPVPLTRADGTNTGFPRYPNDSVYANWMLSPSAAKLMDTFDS

[14] = target: Proto-oncogene tyrosine-protein kinase receptor Ret (Homo sapiens) (UniProt P07949); conditions: at 10 µM
[15] = target: Macrophage-stimulating protein receptor (Homo sapiens) (UniProt Q04912); conditions: at 1 µM
[16] = target: Macrophage-stimulating protein receptor (Homo sapiens) (UniProt Q04912); conditions: at 10 µM
[17] = target: Proto-oncogene tyrosine-protein kinase ROS (Homo sapiens) (UniProt P08922); conditions: at 1 µM
Chain of Proto-oncogene tyrosine-protein kinase ROS (Homo sapiens) (P08922 whole entry): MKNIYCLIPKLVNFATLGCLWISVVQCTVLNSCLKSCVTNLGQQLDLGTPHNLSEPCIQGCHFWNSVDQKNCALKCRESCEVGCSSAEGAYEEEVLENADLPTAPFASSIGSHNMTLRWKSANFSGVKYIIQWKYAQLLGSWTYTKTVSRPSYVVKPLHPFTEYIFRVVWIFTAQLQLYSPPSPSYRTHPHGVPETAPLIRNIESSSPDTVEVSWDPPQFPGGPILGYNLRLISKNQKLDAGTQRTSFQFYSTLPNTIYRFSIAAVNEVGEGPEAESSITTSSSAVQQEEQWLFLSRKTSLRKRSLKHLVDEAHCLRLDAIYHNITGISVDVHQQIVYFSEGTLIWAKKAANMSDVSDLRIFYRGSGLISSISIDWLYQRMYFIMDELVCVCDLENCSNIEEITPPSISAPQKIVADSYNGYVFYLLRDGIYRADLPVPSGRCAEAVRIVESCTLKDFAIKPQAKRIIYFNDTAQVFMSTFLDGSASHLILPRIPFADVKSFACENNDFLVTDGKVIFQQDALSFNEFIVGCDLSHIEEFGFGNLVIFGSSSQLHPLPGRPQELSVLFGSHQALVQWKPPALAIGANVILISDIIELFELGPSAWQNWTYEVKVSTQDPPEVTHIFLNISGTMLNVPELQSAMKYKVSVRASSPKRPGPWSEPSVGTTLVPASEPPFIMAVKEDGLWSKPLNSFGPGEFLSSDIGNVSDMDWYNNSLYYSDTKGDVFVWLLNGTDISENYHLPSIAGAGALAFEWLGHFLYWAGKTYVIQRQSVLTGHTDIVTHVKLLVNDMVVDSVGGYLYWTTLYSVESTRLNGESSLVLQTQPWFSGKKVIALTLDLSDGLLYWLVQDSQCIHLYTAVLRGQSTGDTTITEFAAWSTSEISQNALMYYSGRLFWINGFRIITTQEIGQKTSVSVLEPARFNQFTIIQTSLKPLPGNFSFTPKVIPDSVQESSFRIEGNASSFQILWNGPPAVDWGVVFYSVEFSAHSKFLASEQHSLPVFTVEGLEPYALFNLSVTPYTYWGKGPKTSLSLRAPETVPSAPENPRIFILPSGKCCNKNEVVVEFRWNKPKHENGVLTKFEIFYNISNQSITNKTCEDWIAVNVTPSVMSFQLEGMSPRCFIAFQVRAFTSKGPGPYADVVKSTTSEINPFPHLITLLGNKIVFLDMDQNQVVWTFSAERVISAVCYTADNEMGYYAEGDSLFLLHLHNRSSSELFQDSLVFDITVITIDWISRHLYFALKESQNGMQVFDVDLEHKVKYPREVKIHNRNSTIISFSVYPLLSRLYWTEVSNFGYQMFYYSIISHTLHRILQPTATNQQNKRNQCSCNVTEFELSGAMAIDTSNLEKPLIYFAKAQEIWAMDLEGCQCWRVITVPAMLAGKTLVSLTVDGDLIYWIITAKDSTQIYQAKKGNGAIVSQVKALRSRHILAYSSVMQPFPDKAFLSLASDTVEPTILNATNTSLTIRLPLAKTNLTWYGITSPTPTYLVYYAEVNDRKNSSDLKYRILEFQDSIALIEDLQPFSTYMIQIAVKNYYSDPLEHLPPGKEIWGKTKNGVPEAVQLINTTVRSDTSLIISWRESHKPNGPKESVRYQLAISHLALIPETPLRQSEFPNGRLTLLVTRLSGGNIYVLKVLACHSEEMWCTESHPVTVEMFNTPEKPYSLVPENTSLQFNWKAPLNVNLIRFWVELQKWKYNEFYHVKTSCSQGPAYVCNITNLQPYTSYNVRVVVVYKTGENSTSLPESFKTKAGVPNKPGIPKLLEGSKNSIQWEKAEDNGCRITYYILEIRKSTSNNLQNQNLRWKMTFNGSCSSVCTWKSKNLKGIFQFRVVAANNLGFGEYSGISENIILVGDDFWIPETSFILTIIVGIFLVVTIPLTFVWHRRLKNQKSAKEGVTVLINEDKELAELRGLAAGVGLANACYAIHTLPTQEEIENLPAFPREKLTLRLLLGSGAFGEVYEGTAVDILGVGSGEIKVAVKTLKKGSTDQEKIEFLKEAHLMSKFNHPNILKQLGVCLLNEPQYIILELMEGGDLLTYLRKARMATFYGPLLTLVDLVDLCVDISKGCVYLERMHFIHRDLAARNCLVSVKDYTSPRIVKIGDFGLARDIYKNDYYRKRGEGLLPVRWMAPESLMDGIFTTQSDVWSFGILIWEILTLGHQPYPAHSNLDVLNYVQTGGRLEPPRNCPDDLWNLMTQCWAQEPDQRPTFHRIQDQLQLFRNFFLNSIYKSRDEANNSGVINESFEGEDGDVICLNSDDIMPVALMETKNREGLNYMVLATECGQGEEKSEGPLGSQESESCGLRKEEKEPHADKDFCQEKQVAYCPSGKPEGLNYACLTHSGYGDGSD

[18] = target: Proto-oncogene tyrosine-protein kinase ROS (Homo sapiens) (UniProt P08922); conditions: at 10 µM
[19] = target: T2, Tyrosine-protein kinase receptor TYRO3 (Homo sapiens) (UniProt Q06418); conditions: at 1 µM
T2 sequence (whole entry): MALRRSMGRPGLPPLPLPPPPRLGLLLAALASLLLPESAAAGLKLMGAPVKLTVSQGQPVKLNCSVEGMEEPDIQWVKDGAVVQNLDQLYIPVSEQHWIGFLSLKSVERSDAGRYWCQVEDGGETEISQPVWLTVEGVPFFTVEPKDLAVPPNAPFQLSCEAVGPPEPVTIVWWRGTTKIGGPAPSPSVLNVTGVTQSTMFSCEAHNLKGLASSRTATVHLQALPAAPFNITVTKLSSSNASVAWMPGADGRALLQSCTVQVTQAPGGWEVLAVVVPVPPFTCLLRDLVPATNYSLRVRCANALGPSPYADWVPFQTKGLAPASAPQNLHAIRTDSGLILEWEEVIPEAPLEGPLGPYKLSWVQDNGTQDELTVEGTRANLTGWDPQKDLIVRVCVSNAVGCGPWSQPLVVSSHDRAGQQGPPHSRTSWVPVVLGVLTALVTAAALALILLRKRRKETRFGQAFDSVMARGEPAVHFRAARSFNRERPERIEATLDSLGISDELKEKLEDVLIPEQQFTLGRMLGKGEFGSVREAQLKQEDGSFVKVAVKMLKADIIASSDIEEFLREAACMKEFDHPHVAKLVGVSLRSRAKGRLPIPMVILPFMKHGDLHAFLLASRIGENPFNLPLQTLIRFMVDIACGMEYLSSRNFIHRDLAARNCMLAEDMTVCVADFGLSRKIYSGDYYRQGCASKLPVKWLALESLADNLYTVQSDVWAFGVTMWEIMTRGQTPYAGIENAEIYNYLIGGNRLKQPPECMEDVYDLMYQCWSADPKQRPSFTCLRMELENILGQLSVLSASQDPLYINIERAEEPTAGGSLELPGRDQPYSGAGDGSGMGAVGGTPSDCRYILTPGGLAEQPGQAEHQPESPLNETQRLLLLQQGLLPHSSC

[20] = target: T2, Tyrosine-protein kinase receptor TYRO3 (Homo sapiens); conditions: at 10 µM

Chain of Serine/threonine-protein kinase PLK3 (Homo sapiens) (Q9H4B4 whole entry, looked up): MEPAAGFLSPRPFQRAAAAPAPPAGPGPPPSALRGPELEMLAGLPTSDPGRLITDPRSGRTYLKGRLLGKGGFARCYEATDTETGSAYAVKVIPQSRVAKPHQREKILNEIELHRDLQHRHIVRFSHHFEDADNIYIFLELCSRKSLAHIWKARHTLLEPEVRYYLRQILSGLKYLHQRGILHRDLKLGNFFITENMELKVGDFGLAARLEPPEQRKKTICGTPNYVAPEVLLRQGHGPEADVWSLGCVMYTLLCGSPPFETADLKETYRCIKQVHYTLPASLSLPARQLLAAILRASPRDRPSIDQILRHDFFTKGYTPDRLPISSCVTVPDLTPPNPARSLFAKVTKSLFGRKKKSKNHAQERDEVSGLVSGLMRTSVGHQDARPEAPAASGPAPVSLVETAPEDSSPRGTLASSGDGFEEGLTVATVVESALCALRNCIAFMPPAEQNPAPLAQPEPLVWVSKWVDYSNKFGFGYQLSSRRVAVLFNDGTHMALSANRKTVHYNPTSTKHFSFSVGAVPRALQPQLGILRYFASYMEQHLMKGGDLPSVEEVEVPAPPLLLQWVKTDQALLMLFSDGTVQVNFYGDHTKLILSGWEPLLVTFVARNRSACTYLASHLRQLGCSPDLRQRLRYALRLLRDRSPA

| SMILES | residual activity [1] | residual activity [2] [%] | residual activity [3] [%] | residual activity [4] [%] | residual activity [5] [%] | residual activity [6] [%] | residual activity [7] [%] | residual activity [8] [%] | residual activity [9] [%] | residual activity [10] [%] | residual activity [11] [%] | residual activity [12] [%] | residual activity [13] [%] | residual activity [14] [%] | residual activity [15] [%] | residual activity [16] [%] | residual activity [17] [%] | residual activity [18] [%] | residual activity [19] [%] | residual activity [20] [%] |
| --- | --- | --- | --- | --- | --- | --- | --- | --- | --- | --- | --- | --- | --- | --- | --- | --- | --- | --- | --- | --- |
| COc1cc2ncnc(Nc3ccc(Oc4ccccc4)cc3)c2cc1OC | 87% (inactive) | 95 | 92 | 132 | 96 | 69 | 28 | 19 | 115 | 126 | 104 | 84 | 25 | 7 | 92 | 59 | 102 | 101 | 14 | 7 |
| Cc1ccc(NC2=CC(=O)c3sc(C)nc3C2=O)cc1 | 97% (inactive) | 91 | 102 | 97 | 108 | 102 | 81 | 89 | 117 | 102 | 87 | 90 | 109 | 97 | 79 | 81 | 101 | 88 | 98 | 101 |
| O=C1Nc2cc(Br)ccc2/C1=C1/Nc2ccccc2/C1=N\O | 100% (inactive) | 91 | 73 | 36 | 10 | 3 | 78 | 85 | 113 | 102 | 90 | 93 | 1 | 0 | 79 | 89 | 90 | 87 | 81 | 78 |
| O=C1NC(=O)/C(=C/c2ccc3c(c2)OC(F)(F)O3)S1 | 94% (inactive) | 96 | 88 | 77 | 135 | 101 | 99 | 83 | 95 | 116 | 113 | 89 | 91 | 98 | 100 | 77 | 105 | 108 | 96 | 105 |
| CCN(CC)CCCCN1c2ccccc2Oc2ccc(Cl)cc21 | 101% (inactive) | 99 | 109 | 101 | 131 | 115 | 105 | 85 | 113 | 121 | 110 | 91 | 108 | 117 | 105 | 91 | 100 | 101 | 108 | 108 |
| Ic1cccc(CSc2nnc(-c3ccncc3)o2)c1 | 87% (inactive) | 94 | 57 | 71 | 103 | 101 | 82 | 78 | 113 | 98 | 68 | 58 | 93 | 74 | 81 | 78 | 93 | 75 | 112 | 94 |
| Oc1n[nH]c2nnc(-c3c(-c4ccccc4)nn4ccccc34)cc12 | 96% (inactive) | 89 | 86 | 81 | 102 | 88 | 87 | 85 | 121 | 104 | 83 | 91 | 102 | 80 | 70 | 53 | 91 | 87 | 109 | 97 |
| Nc1ccc2ncnc(NCCc3ccc(Oc4ccccc4)cc3)c2c1 | 102% (inactive) | 96 | 109 | 58 | 88 | 72 | 102 | 88 | 106 | 100 | 110 | 94 | 76 | 55 | 82 | 70 | 107 | 100 | 113 | 100 |
| CCOc1cc2ncnc(Nc3cccc(Br)c3)c2cc1OCC | 87% (inactive) | 100 | 98 | 78 | 110 | 58 | 24 | 12 | 94 | 95 | 91 | 70 | 30 | 1 | 101 | 57 | 103 | 100 | 51 | 16 |
| COc1ccc(S(=O)(=O)N(CCO)c2ccccc2CN(C)C/C=C/c2ccc(Cl)cc2)cc1 | 87% (inactive) | 96 | 88 | 51 | 109 | 96 | 92 | 91 | 134 | 124 | 100 | 91 | 105 | 87 | 90 | 88 | 105 | 87 | 113 | 112 |
| CO[C@H]1C[C@@H]2CC[C@@H](C)[C@@](O)(O2)C(=O)C(=O)N2CCCC[C@H]2C(=O)O[C@H]([C@H](C)C[C@@H]2CC[C@@H](O)[C@H](OC)C2)CC(=O)[C@H](C)/C=C(\C)[C@@H](O)[C@@H](OC)C(=O)[C@H](C)C[C@H](C)/C=C/C=C/C=C/1C | 93% (inactive) | 94 | 98 | 94 | 119 | 99 | 84 | 84 | 127 | 140 | 99 | 92 | 102 | 107 | 99 | 80 | 90 | 92 | 94 | 118 |
| Oc1c2ccccc2c2c3c(cccc13)N=N2 | 94% (inactive) | 82 | 86 | 70 | 68 | 23 | 70 | 52 | – | 95 | 74 | 39 | 43 | 11 | 78 | 51 | 93 | 85 | 97 | 81 |
| CC(C)n1cnc2/c(=N/c3cccc(Cl)c3)nc(NCCO)[nH]c21 | 93% (inactive) | 57 | 82 | 65 | 56 | 18 | 77 | 68 | 113 | 82 | 83 | 66 | 93 | 40 | 74 | 70 | 77 | 63 | 118 | 51 |
| C[C@@H](N)[C@H]1CC[C@H](C(=O)Nc2ccncc2)CC1 | 108% (inactive) | 96 | 72 | 24 | – | – | 96 | – | 77 | 31 | 19 | 4 | – | – | – | 101 | 104 | 105 | 123 | 124 |
| c1ccc(-c2n[nH]cc2-c2ccnc3ccccc23)nc1 | 99% (inactive) | 94 | 96 | 94 | 109 | 96 | 29 | 16 | – | 127 | 93 | 76 | 104 | 91 | – | – | 98 | 93 | 93 | 75 |
| Nc1cccc(-c2cc3c(Oc4cccc(O)c4)ncnc3[nH]2)c1 | 99% (inactive) | 74 | 85 | 70 | 25 | 5 | 18 | 11 | – | 97 | 93 | 87 | 2 | 0 | 83 | 40 | 98 | 60 | 6 | 0 |
| CC(=O)c1ccc(N2CCOCC2)cc1O | 90% (inactive) | 92 | 106 | 95 | – | 103 | 95 | 81 | – | – | 92 | 87 | 99 | 109 | 91 | 77 | 94 | 98 | 86 | 106 |
| O=[N+]([O-])c1ccc(-c2nc(-c3ccc(F)cc3)c(-c3ccncc3)[nH]2)cc1 | – | 108 | 132 | 26 | 114 | 105 | 19 | 25 | 122 | 118 | 87 | 94 | 78 | 73 | 90 | 90 | 104 | 91 | 86 | 111 |
| CO[C@H]1[C@@H](OC)C[C@H](C)[C@@H](OC)C2=CC(=O)C=C(NC(=O)/C(C)=C/C=C/[C@H](OC)[C@@H](OC(N)=O)/C(C)=C/[C@@H]1C)C2=O | 99% (inactive) | 104 | 80 | 72 | 124 | 100 | 93 | 96 | 121 | – | – | – | 108 | 106 | 85 | 85 | 92 | 94 | 86 | 101 |
| COc1ccc(CNc2nc(N(CCO)CCO)nc3c2ncn3C(C)C)cc1 | 97% (inactive) | 95 | 95 | 101 | 83 | 85 | 83 | 78 | 121 | 109 | 91 | 96 | 108 | 97 | 76 | 85 | 96 | 85 | 116 | 97 |
| O=C1NC(=O)/C(=C\c2ccc3nccnc3c2)S1 | 95% (inactive) | 85 | 67 | 27 | 124 | 103 | 56 | 21 | 109 | 107 | 95 | 80 | 98 | 96 | 88 | 76 | 94 | 99 | 89 | 92 |
| O=C1Nc2ccccc2/C1=C1/Nc2ccccc2/C1=N\OCCC(O)CO (stereo unspecified) | – | – | 66 | 41 | 7 | 2 | 58 | 50 | 114 | 98 | – | – | 2 | -1 | 75 | 61 | – | – | 52 | 46 |
